Source: PubChem BioAssay AID2314 (National Center for Advancing Translational Sciences (NCATS), 2010)
In all, about 300,000 compounds went through this assay and about 37,000 (12%) were called active. Cut-off read from the data, not from the text of the source: active = max response mostly above about 13% (no sharp cut-off); inactive = mostly below about 14%. The list comes from a sample in which actives are over-represented; it also holds similar structures and randomly drawn compounds.

Test: Cycloheximide Counterscreen for Small Molecule Inhibitors of Shiga Toxin; note: read at 38.3 µM for the half of the compounds with a filed dose; 0% is about no effect
Conditions: cell reporter, cycloheximide protein synthesis inhibition counterscreen; stronger effect = higher value

| SMILES | max response |
| --- | --- |
| COc1ccc(C(=O)N2CCCCC2C(=O)Nc2ccc(-n3nc(C)cc3C)cc2)o1 (stereo not given) | -1.42% (inactive) |
| C/C(=N\NC(=O)Cc1ccc(F)cc1)c1ccc(F)cc1 | -1.95% (inactive) |
| Cc1ccccc1NC(=O)Cn1cc(C(=O)C2CC2)c2ccccc21 | -4.37% (inactive) |
| Cc1cccnc1NC(=O)c1cccc(S(=O)(=O)N2CCN(c3ccc(F)cc3)CC2)c1 | -1.47% (inactive) |
| O=C(c1ccco1)N1CCN(C(=O)c2cc(-c3ccccc3F)no2)CC1 | 24.9% (active) |
| COCc1cc(=O)[nH]c(-c2ccc(C(F)(F)F)cc2)n1 | -0.991% (inactive) |
| COc1ccc(S(=O)(=O)N2CCN(C)CC2)c(C)c1 | -3.62% (inactive) |
| O=C(NC(=S)N1CCCCC1c1cccnc1)c1ccccc1 (stereo not given) | 11.6% (inactive) |
| O=C(Nc1ncc([N+](=O)[O-])s1)C1COc2ccccc2O1 (stereo not given) | 49.4% (active) |
| COc1cc(C(=O)NCc2nnc(SCC(=O)Nc3nc4ccc(C)cc4s3)o2)cc(OC)c1OC | 4.75% (inactive) |
| CC1CCCCC1NC(=O)c1cn(C)c2ccc(S(=O)(=O)N3CCOCC3)cc2c1=O (stereo not given) | 1.03% (inactive) |
| O=C(N/N=C\c1ccc(Br)cc1)c1ccc(Cn2cccn2)o1 | 19.8% (active) |
| COCCCNC(=S)NC(=O)c1ccccc1 | 36.8% (active) |
| CS(=O)(=O)N1CCN(C(=O)Cc2ccccc2)CC1 | -2.32% (inactive) |
| Cc1ccc(Cl)c(OCC(=O)N2CCc3ccccc3C2)c1 | 30% (active) |
| O=C(NCCNc1ccccc1[N+](=O)[O-])c1ccccc1F | 46.4% (active) |
| O=C(O)C1CCN(C(=O)c2cc(F)cc3c2OCOC3)CC1 | -2.01% (inactive) |
| Cc1ccccc1/C=C\c1nc(O)c([N+](=O)[O-])c(=O)[nH]1 | -5.68% (inactive) |
| C=CCc1cccc(/C=N/NC(=O)COc2ccc(-n3cnnn3)cc2)c1O | 7.64% (inactive) |
| CCCc1ccc(OCCNC(=O)c2ccccc2Br)cc1 | 16.2% (active) |
| CCc1ccc(/C=N/NC(=O)c2ccc(OC3CCCC3)cc2)s1 | 12.2% (inactive) |
| O=C(NCCCN1CCN(c2ccc(F)cc2)CC1)Nc1ccc([N+](=O)[O-])cc1 | 5.85% (inactive) |
| O=C(CSc1nnc2n1CCCN2)c1ccccc1 | 38.3% (active) |
| O=C(CCOc1ccccc1)NCc1ccccc1 | -2.09% (inactive) |
| CCC1C/C(=C/c2cccs2)C(=O)/C(=C/c2cccs2)C1 (stereo not given) | -1.72% (inactive) |
| Cc1cc(N2CCOCC2)nc2ccc(NC(=S)N3CCN(Cc4ccccc4)CC3)cc12 | 3.98% (inactive) |
| O=C1NC(=O)C2C1C(c1ccc([N+](=O)[O-])cc1)=NN2Cc1ccccc1 (stereo not given) | -2.84% (inactive) |
| CCOc1ccc2[nH]c(C(=O)N/N=C/c3cccc(OC)c3OC)cc2c1 | 9.3% (inactive) |
| Nc1nc(NCC(=O)O)nc(N2CCCCCC2)c1[N+](=O)[O-] | -3.03% (inactive) |
| Cc1cc(S(=O)(=O)N2CCOCC2)ccc1OCC(=O)Nc1cccc(C(F)(F)F)c1 | -3.96% (inactive) |
